Data published in the GenesisPotency data set.
Out of some 290,000 compounds screened, about 3,000 (1%) were called active. Cut-off read from the data, not from the text of the source: active = inhibition mostly above about 36% (no sharp cut-off); inactive = mostly below about 34%. The sample as a whole holds a higher share of actives than the screen did.

molecular target: T1, Nucleotide-binding oligomerization domain-containing protein 1, Homo sapiens (UniProt Q9Y239); experiment: inhibition of NOD1-driven NF-kB reporter – cell-based, luminescence, uHTS, primary screen (AID 1578)
T1 sequence (whole entry): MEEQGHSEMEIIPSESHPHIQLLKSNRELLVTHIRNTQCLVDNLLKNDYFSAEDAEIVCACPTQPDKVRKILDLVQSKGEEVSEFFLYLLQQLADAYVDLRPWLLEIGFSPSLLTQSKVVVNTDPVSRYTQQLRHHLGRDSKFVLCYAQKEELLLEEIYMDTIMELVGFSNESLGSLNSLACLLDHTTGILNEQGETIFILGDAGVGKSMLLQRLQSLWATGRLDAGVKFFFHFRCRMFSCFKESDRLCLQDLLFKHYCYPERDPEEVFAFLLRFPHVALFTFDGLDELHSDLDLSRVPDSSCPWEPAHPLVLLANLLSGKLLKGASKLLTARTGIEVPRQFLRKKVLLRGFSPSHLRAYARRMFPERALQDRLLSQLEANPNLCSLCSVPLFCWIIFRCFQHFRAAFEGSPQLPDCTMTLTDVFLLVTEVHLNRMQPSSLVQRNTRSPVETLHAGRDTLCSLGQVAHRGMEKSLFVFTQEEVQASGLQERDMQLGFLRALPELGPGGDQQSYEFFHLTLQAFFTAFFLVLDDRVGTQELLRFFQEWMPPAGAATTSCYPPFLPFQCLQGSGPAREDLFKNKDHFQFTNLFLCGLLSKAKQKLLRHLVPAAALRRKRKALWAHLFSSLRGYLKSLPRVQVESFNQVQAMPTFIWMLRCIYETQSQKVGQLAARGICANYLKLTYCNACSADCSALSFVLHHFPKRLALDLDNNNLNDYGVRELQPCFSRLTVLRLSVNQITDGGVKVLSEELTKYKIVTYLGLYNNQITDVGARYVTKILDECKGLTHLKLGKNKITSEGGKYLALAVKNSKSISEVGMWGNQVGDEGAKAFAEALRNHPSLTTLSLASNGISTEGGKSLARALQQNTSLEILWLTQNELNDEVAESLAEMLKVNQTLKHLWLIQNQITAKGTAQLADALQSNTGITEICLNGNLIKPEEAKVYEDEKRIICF

SMILES	outcome
O=C(Nc1nc2ccc([N+](=O)[O-])cc2s1)c1ccc(S(=O)(=O)N2CCCc3ccccc32)cc1	active
Cc1nnc(SCC(=O)N2CCC(c3noc4ccc(F)cc34)CC2)s1	active
Cc1ccc(-n2c(-c3ccc(Br)cc3)c[n+]3c2CCc2ccc4cccnc4c2-3)cc1.[Br-]	active
CC(Nc1ncnc2ccccc12)c1ccccc1 (stereo unspecified)	active
CCCc1ccc(-c2c(C)sc(NC(=O)c3ccnn3C)c2C#N)cc1	active
C=CCn1c(SCC(=O)Nc2sccc2C(N)=O)nc2sc(CC)cc2c1=O	active
O=C1CSc2ccc(C(=O)Nc3cccc(S(=O)(=O)Nc4ccc(Br)cc4)c3)cc2N1	active
Cc1ccc(-c2csc(N3CCC(NS(=O)(=O)c4ccc5c(c4)OCCO5)CC3)n2)cc1	active
O=[N+]([O-])c1cccc(NC(=S)Nc2nc(-c3ccc(Cl)cc3Cl)cs2)c1	active
O=C(/C=C/c1ccco1)Oc1cc(Br)cc(/C=N/NC(=O)c2ccccc2O)c1	active
Cc1ccc(-c2csc(NC(=O)C3=NN(c4ccccc4)C(=O)CC3)n2)cc1	active
CCN(CC)S(=O)(=O)c1ccc(C(=O)Nc2ccc(Cc3ccncc3)cc2)cc1	active
O=C(CSc1cccc2cccnc12)Nc1ccc(S(=O)(=O)N2CCOCC2)cc1	active
O=C(Cc1ccc(Cl)cc1)c1c[nH]c(C(=O)NCc2cccnc2)c1	active
CCOC(=O)c1sc(NC(=O)CSc2nc3c(cc2C#N)CCCCCC3)c(C#N)c1C	active
Fc1ccc(NC(=S)N2CCCN(c3ccc(C(F)(F)F)cn3)CC2)c(F)c1	active
COc1cccc(N2CCN(c3ncnc4c3[nH]c3ccccc34)CC2C)c1 (stereo unspecified)	active
O=C(CCl)N1N=C(c2ccco2)CC1c1ccco1 (stereo unspecified)	active
c1csc(CCNc2ncnc3sc4c(c23)CCC4)c1	active
Cn1c2ccccc2c(=O)c2c(=O)n(C3CCCCC3)c(-c3ccco3)nc21	active
CCS(=O)(=O)c1ncc(Cl)c(C(=O)Nc2ccc(C)cc2)n1	active
Cc1ccc(-n2[nH]c(C)c(/C=N/Nc3ccc([N+](=O)[O-])cc3[N+](=O)[O-])c2=O)cc1C	active
C/C(=N\NC(=O)COc1ccccc1-c1ccccc1)c1ccccn1	active

SMILES	outcome
COc1ccc(-c2csc3ncnc(NCCCO)c23)cc1	active
CC(=O)c1cccc(Nc2ncnc3ccc(Br)cc23)c1	active
COc1ccc(Nc2oc(COc3ccccc3OC)nc2C#N)cc1	active
O=C(Nc1ccc(Cl)c(S(=O)(=O)N2CCOCC2)c1)c1ccc(OCC2CCCO2)cc1 (stereo unspecified)	active
Cc1nc(N2CCC(C(N)=O)CC2)c2c(-c3cccs3)csc2n1	active
CCOC(=O)c1c(NC(=S)NCCc2ccccc2)sc2c1CC(C(C)C)OC2 (stereo unspecified)	active
c1ccc(CN2CCN(c3ncnc4c3[nH]c3ccccc34)CC2)cc1	active
CC(=O)c1c(C)n(-c2ccccc2)c2ccc(O)cc12	active
COc1ccccc1NS(=O)(=O)c1cccc(-n2c(O)c(C=Nc3ccccc3C(=O)O)c3ccccc3c2=O)c1	active
OCCCNc1ncnc2scc(-c3ccc(Cl)cc3)c12	active
COC(=O)c1sc(NC(=O)c2cc(-c3ccccc3)nc3ccccc23)c(C#N)c1C	active
N=C1SCC(=O)N1c1ncc(Cc2ccc(F)cc2)s1	active
O=C(c1cc(COc2cccc3cnccc23)on1)N1CCC(c2ccccc2Cl)C1 (stereo unspecified)	active
N#Cc1ccc(C(=O)Nc2nc(-c3cccs3)c(C(=O)C(F)(F)F)s2)cc1	active
COc1ccc(-c2csc(NC(=O)c3ccccc3NS(=O)(=O)c3ccc(F)c(F)c3)n2)cc1	active
Cc1ccc(N(Cc2cc(=O)[nH]c3ccccc23)C(=O)CCl)c(C)c1	active
Cc1cccc(NC(=S)N/N=C/c2ccc([N+](=O)[O-])s2)c1	active
Br.CCCCCCCCn1c2c(c(=N)c3c1CCC3)CCCC2	active
Cc1cc(C(=O)NC2CCCc3c2cnn3-c2ccc(C(C)(C)C)cc2)nn1C (stereo unspecified)	active
CC(=O)c1cccc(NS(=O)(=O)c2ccc(-c3cnc(C4CC4)o3)cc2)c1	active
O=C(NNC(=O)c1ccccc1OCc1ccccc1)c1ccccc1O	active
COc1ccc2c(C(=O)CCl)c[nH]c2c1	active
O=C(Nc1nnc(-c2ccccc2)o1)c1ccc(Cl)cc1	active

SMILES	outcome
CC(C)(C)C(=O)Nc1ccc(NC(=O)c2ccco2)nc1	active
Cc1ccc(C(=O)Sc2cccccc2=O)cc1	active
Cc1ccc(S(=O)(=O)Nc2ccccc2C(=O)Nc2nc(-c3ccc(F)cc3)cs2)cc1	active
CCCS(=O)(=O)c1nnnn1-c1cccc(OC)c1	active
O=C(Nc1nnc(-c2ccc3c(c2)CCCC3)o1)c1ccc(Cl)cc1Cl	active
CC(C)(C)c1ccc(-c2noc(CCC(N)=O)n2)cc1	active
CC1=CC(C)(C)Nc2ccc(OC(=O)CN3C(=O)CCC3=O)cc21	active
COCCn1c(=S)[nH]c2cc(C(=O)N3CCCC(C)C3)ccc2c1=O (stereo unspecified)	active
Cc1ccc(-n2ncc3c2CCCC3NC(=O)c2ocnc2C)cc1C (stereo unspecified)	active
Nc1cc2ccncc2c2ccccc12	active
CCc1ccc(NC(=O)C2CCN(S(=O)(=O)c3ccc4c(c3)CC(C)N4C(C)=O)CC2)cc1 (stereo unspecified)	active
Cc1ccc(NC(=O)c2cc3c(s2)CCCC3)cc1S(=O)(=O)Nc1ccccc1Cl	active
O=C(NCCc1ccccc1)c1ccc2c(c1)OCCCO2	active
CCCCN(CC)S(=O)(=O)c1ccc(C(=O)Nc2nnc(-c3cccs3)o2)cc1	active
CNC(=O)COC(=O)c1ccccc1C(=O)c1ccc(Cl)c([N+](=O)[O-])c1	active
O=C(Nc1nnc(SCc2ccc(F)cc2)s1)c1ccccn1	active
CCOC(=O)c1sc(NC(=O)c2cc(-c3ccccc3)nc3ccccc23)c(C#N)c1C	active
CN(c1ccccc1)S(=O)(=O)c1ccc(NC(=O)c2nc(S(C)(=O)=O)ncc2Cl)cc1	active
Cc1c(C(C)NC(=O)c2cc(COc3cccc4cnccc34)on2)cnn1C (stereo unspecified)	active
CCOC(=O)c1c(-c2ccccc2)oc2cc(Br)c(O)c(C=O)c12	active
Cc1cccc(CS(=O)(=O)c2ncc(Cl)c(C(=O)Nc3nnc(C(C)C)s3)n2)c1	active
C/C(=N\NC(=O)C1COc2ccccc2O1)c1ccccn1 (stereo unspecified)	active
Cc1nc2ccccc2c(C)c1C(=O)c1ccc(F)cc1.Cl	active

SMILES	outcome
Cc1sc2nc(SCc3ccc(C(=O)O)cc3)n(Cc3ccco3)c(=O)c2c1C	active
CCOc1ccc(-c2nnc(NC(=O)c3ccc(OCC(C)C)c(OC)c3)o2)cc1	active
COc1ccccc1NC(=O)c1cc2cc(Br)ccc2cc1O	active
O=C(Nc1nc(-c2ccccn2)cs1)c1cc(Cl)ccc1[N+](=O)[O-]	active
Cn1c(=NC(=O)CCl)sc2ccccc21	active
Cc1nc2sc(C(N)=O)c(N)c2c2c1CCCC2	active
N#Cc1cccc(NC(=O)COC(=O)c2ccccc2C(=O)c2ccc(Cl)c([N+](=O)[O-])c2)c1	active
COc1ccccc1C(=O)Nc1nc2ccccc2s1	active
Cc1c(C(=O)N2CCN(Cc3ccc4c(c3)OCO4)CC2)sc2ncnc(N3CCN(c4ccccc4)CC3)c12	active
Cc1cc(C(=O)CSc2nc3ccccc3c(=O)n2C)c(C)n1CC1CCCO1 (stereo unspecified)	active
O=C(Nc1ccc(F)cc1)c1ccc(CN2CCc3ccccc3C2)cc1	active
O=c1c2ccccc2nc(/C=C/c2ccc([N+](=O)[O-])o2)n1CCCO	active
Cn1c(=O)c(C#N)c(-c2ccc(F)cc2)c2cc(C(=O)c3cc(Cl)cc(Cl)c3O)cnc21	active
Cc1cccc(N(Cc2cc(=O)[nH]c3ccccc23)C(=O)CCl)c1	active
COc1ccc(Oc2ccccc2/C=N/O)cc1	active
O=C(NCc1cccnc1)/C(=C\c1ccc(-c2ccc(Cl)c(Cl)c2)o1)S(=O)(=O)c1ccccc1	active
O=[N+]([O-])c1cc(Cl)c(O)c2ncccc12	active
Cc1cccc2cc(/C=N/NC(=O)c3ccccc3O)c(Cl)nc12	active
O=C(COC(=O)c1ccccc1C(=O)c1ccc(Cl)c([N+](=O)[O-])c1)NC1CC1	active
Cc1cccc(Sc2c(C=O)c3ccccc3n2C)c1	active
O=[N+]([O-])c1ccc(NC(=S)NCc2ccc(F)cc2)cc1	active
N#C/C(=C(/O)COC(=O)COc1ccc(Cl)cc1)c1nc2ccccc2[nH]1	active
O=C(Nc1ccccc1C(=O)Nc1nnc(C(F)(F)F)s1)c1ccccc1Cl	active

SMILES	outcome
c1ccc(CNc2ncnc3ccccc23)cc1	inactive
O=C(Nc1ccc(S(=O)(=O)N2CCOCC2)cc1)c1ccc(CN2CCc3ccccc3C2)cc1	active
Cc1sc2nc(CSc3ccccc3)nc(N3CCC(C(N)=O)CC3)c2c1C	active
Cc1oc2c(F)c(F)c(F)c(F)c2c1S(=O)(=O)Nc1cccc(C(F)(F)F)c1	active
CC1CCc2nc(N)c(C#N)c(-c3cccnc3)c2C1 (stereo unspecified)	active
CCC(C)Cn1c([O-])cc2nn(-c3nc4ccccc4s3)c(=O)c-2c1C.[Na+] (stereo unspecified)	active
COc1ccc2c(c1)c(C(C)=O)c(C)n2CCc1ccccc1	active
CCN(CC)S(=O)(=O)c1ccc2[nH]cc(C(=O)NCCC3=CCCCC3)c(=O)c2c1	active
Cc1onc(-c2c(F)cccc2Cl)c1C(=O)Nc1nnc(C(F)(F)F)s1	active
O=[N+]([O-])c1ccc(N/N=C/c2sc(N3CCOCC3)nc2-c2ccccc2)c(S(=O)(=O)Nc2ccccc2Cl)c1	active
CN(C)c1ccc(C(=O)Nc2nnc(-c3ccc(Cl)cc3)o2)cc1	active
N#CC1=C(N)N2C(=C(C#N)C1c1ccc(Br)cc1)Nc1ccccc12 (stereo unspecified)	active
O=C(Nc1nc(-c2ccccn2)cs1)Nc1ccc(F)cc1F	active
O=C(Nc1nc(-c2ccccc2)cs1)C1CCCN(S(=O)(=O)c2ccccc2)C1 (stereo unspecified)	active
CCc1ccc(N(CC)c2ncnc3nc[nH]c23)cc1	active
Nc1ncnc(N2CCc3ccccc32)c1[N+](=O)[O-]	active
CC[C@@]1(O)C(=O)OCc2c1cc1n(c2=O)Cc2cc3c(N)cccc3nc2-1	active
COc1ccc(-c2cn[nH]c2-c2ccc(OC)cc2O)cc1	active
O=C(Nc1nnc(-c2ccc3c(c2)OCCO3)o1)c1ccc(Cc2ccccc2)cc1	active
